The panel holds about 79,000 compounds, 15% with a hit somewhere; the sample as a whole holds those more often. Activity calls are given as the source filed them. Cut-off read from the data, not from the text of the source: active = growth inhibition above about 70%; inactive = the rest.
Legend:
[1] = NCI Yeast Anticancer Drug Screen. Data for the rad52 strain (AID 147);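 note: 0% = growth of vehicle-treated control cultures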; conditions: S. cerevisiae rad52 mutant growth inhibition, active compounds read high
Method in brief: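 Yeast strain carrying a DNA damage repair alteration was exposed to test compounds. Growth inhibition was measured relative to vehicle-treated controls.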

[2] = NCI Yeast Anticancer Drug Screen. Data for the wt1 strain (AID 149);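 note: 0% = growth of vehicle-treated wt1 cultures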; conditions: S. cerevisiae wt1 strain (SPY 50644) growth inhibition, active compounds read high
Method in brief: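 Compounds are added to wt1 yeast cultures. Growth is then measured. Inhibition is expressed relative to vehicle-treated controls.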

[3] = NCI Yeast Anticancer Drug Screen. Data for the rad50EPP+ strain (AID 151);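 note: 0% = growth of vehicle-treated control cultures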; conditions: S. cerevisiae rad50 mutant strain, active compounds read high
Method in brief: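 Yeast strain carrying rad50 alteration (rad50EPP+) exposed to compounds; growth inhibition measured relative to vehicle-treated controls.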

[4] = NCI Yeast Anticancer Drug Screen. Data for the mgt1 strain (AID 153); conditions: S. cerevisiae mgt1 mutant growth inhibition, active compounds read high
Method in brief: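 Yeast mgt1 strain (DNA repair/cell-cycle alteration panel) exposed to compounds; growth inhibition measured relative to vehicle-treated controls.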

[5] = NCI Yeast Anticancer Drug Screen. Data for the rad50 strain (AID 155);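 note: 0% = growth of vehicle-only cultures of the same strain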; conditions: S. cerevisiae rad50 strain growth inhibition, active compounds read high
Method in brief: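 Inhibition values express reduced yeast growth in compound-treated cultures relative to vehicle-treated controls.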

[6] = NCI Yeast Anticancer Drug Screen. Data for the mec2-1 strain (AID 157); conditions: S. cerevisiae mec2-1 strain, active compounds read high
Method in brief: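 mec2-1 yeast strain, carrying an alteration in DNA damage repair or cell cycle control, was exposed to compounds; growth inhibition was measured relative to vehicle-treated controls.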

[7] = NCI Yeast Anticancer Drug Screen. Data for the rad14 strain (AID 159);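 note: 0% = growth of vehicle-treated control cultures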; conditions: S. cerevisiae rad14 strain growth inhibition, active compounds read high
Method in brief: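 A mutant yeast strain defective in DNA damage repair is treated with compound; inhibition of its growth is scored against untreated, vehicle-exposed cultures.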

[8] = NCI Yeast Anticancer Drug Screen. Data for the sgs1 mgt1 strain (AID 161);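 note: 0% = growth of cultures given vehicle only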; conditions: S. cerevisiae sgs1 mgt1 strain, active compounds read high
Method in brief: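 Yeast cells carrying a defined DNA-repair defect were exposed to test compounds. Growth inhibition was measured relative to vehicle-treated controls.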

[9] = NCI Yeast Anticancer Drug Screen. Data for the CLN2oe strain (AID 163);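 note: 0% = growth of vehicle-only control cultures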; conditions: S. cerevisiae CLN2oe strain, active compounds read high
Method in brief: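 Yeast cells carrying a defined cell-cycle control alteration were exposed to test compounds. Growth inhibition was scored against vehicle-treated control cultures.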

[10] = NCI Yeast Anticancer Drug Screen. Data for the cln2 rad14 strain (AID 165);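 note: 0% = growth equal to vehicle treated cultures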; conditions: S. cerevisiae cln2 rad14 strain, active compounds read high
Method in brief: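 Yeast carrying cln2 and rad14 alterations (cell cycle control and DNA damage repair) were exposed to compounds. Growth inhibition was measured against vehicle-treated controls.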

[11] = NCI Yeast Anticancer Drug Screen. Data for the bub3 strain (AID 167); conditions: S. cerevisiae bub3 mutant strain, active compounds read high
Method in brief: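 Steps: expose the mutant yeast strain to compound; grow alongside vehicle-treated cultures; measure growth; express inhibition against the vehicle cultures.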

[12] = NCI Yeast Anticancer Drug Screen. Data for the wt2 strain (AID 169);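 note: 0% = growth of vehicle-treated yeast cultures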; conditions: S. cerevisiae wt2 strain growth inhibition, active compounds read high
Method in brief: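 Yeast cells were exposed to test compounds, and growth inhibition was measured relative to vehicle-treated controls.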

[13] = NCI Yeast Anticancer Drug Screen. Data for the mlh1 strain (AID 171);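 note: 0% = growth of vehicle-treated control cultures of the same strain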; conditions: S. cerevisiae mlh1 strain growth inhibition, active compounds read high
Method in brief: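 Yeast carrying a defined genetic alteration in DNA damage repair or cell cycle control were exposed to test compounds. Growth inhibition was measured relative to vehicle-treated controls.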

[14] = NCI Yeast Anticancer Drug Screen. Data for the sgs1 strain (AID 173);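 note: 0% = growth of vehicle-only control cultures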; conditions: S. cerevisiae sgs1 mutant, active compounds read high
Method in brief: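 Yeast mutant strains carrying defined defects in DNA damage repair or cell cycle control were exposed to test compounds. Growth inhibition was scored against vehicle-treated controls.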

[15] = NCI Yeast Anticancer Drug Screen. Data for the mlh1 rad18 strain (AID 175); conditions: S. cerevisiae mlh1 rad18 strain growth inhibition, active compounds read high
Method in brief: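 Growth inhibition of the yeast strain was measured after compound exposure and expressed relative to vehicle-treated controls. The strain carries defined defects in DNA damage repair.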

[16] = NCI Yeast Anticancer Drug Screen. Data for the rad18 strain (AID 177); conditions: S. cerevisiae rad18 mutant growth inhibition, active compounds read high
Method in brief: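 Yeast carrying a defined DNA damage repair alteration were exposed to compounds. Growth inhibition was expressed relative to vehicle-treated controls.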

[17] = at 5.0 µM (retest, dose inferred, filed as 0.5)
[18] = at 50.0 µM (retest, dose inferred, filed as 5.0)

Measured: growth inhibition

CCCNC(=O)OCc1c(COC(=O)NCCC)c(-c2ccc(Cl)c(Cl)c2)n2c1CCC2
active: [7]; at 100.0 µM 73% | [10]; [18] 73% | [11]; [18] 90% | [16]; at 100.0 µM 78%
inactive: [1]; at 1.2 µM -3% | [1]; at 3.7 µM -7% | [1]; at 11.0 µM -5% | [1]; at 33.0 µM 29% | [1]; at 100.0 µM 58% | [2]; at 1.2 µM -25% | [2]; at 3.7 µM -38% | [2]; at 11.0 µM -35% | [2]; at 33.0 µM -34% | [2]; at 100.0 µM 4% | [3]; at 1.2 µM -4% | [3]; at 3.7 µM 0% | [3]; at 11.0 µM -6% | [3]; at 33.0 µM 8% | [3]; at 100.0 µM 5% | [4]; at 1.2 µM -48% | [4]; at 3.7 µM -35% | [4]; at 11.0 µM -30% | [4]; at 33.0 µM -7% | [4]; at 100.0 µM 50% | [5]; at 1.2 µM -39% | [5]; at 3.7 µM -43% | [5]; [17] 21% | [5]; at 11.0 µM -27% | [5]; at 33.0 µM 1% | [5]; [18] 42% | [5]; at 50.0 µM 61.9% | [5]; at 100.0 µM 50% | [6]; at 1.2 µM -47% | [6]; at 3.7 µM -40% | [6]; [17] 11% | [6]; at 11.0 µM -31% | [6]; at 33.0 µM -12% | [6]; [18] 25% | [6]; at 50.0 µM 41.1% | [6]; at 100.0 µM 28% | [7]; at 1.2 µM -28% | [7]; at 3.7 µM -3% | [7]; at 11.0 µM 0% | [7]; at 33.0 µM 54% | [8]; [17] 30% | [8]; [18] 67% | [8]; at 50.0 µM 50.7% | [9]; at 1.2 µM 0% | [9]; at 3.7 µM -16% | [9]; at 11.0 µM -15% | [9]; at 33.0 µM 4% | [9]; at 100.0 µM 20% | [10]; [17] 20% | [10]; at 50.0 µM 22.8% | [11]; at 1.2 µM -53% | [11]; at 3.7 µM -47% | [11]; [17] 60% | [11]; at 11.0 µM -24% | [11]; at 33.0 µM 6% | [11]; at 50.0 µM 46.2% | [11]; at 100.0 µM 48% | [12]; at 1.2 µM -36% | [12]; at 3.7 µM -16% | [12]; at 11.0 µM -27% | [12]; at 33.0 µM -21% | [12]; at 100.0 µM 44% | [13]; at 1.2 µM -9% | [13]; at 3.7 µM -9% | [13]; at 11.0 µM -19% | [13]; at 33.0 µM 26% | [13]; at 100.0 µM 57% | [14]; at 1.2 µM 0% | [14]; at 3.7 µM 4% | [14]; at 11.0 µM 11% | [14]; at 33.0 µM 40% | [14]; at 100.0 µM 62% | [15]; [17] 22% | [15]; [18] 62% | [15]; at 50.0 µM 56.4% | [16]; at 1.2 µM -35% | [16]; at 3.7 µM -29% | [16]; at 11.0 µM 2% | [16]; at 33.0 µM 62%

CCCCCCCC/C=C\CCCCCCCCN
active: [1]; at 33.0 µM 98% | [1]; at 100.0 µM 97% | [2]; at 33.0 µM 98% | [2]; at 100.0 µM 98% | [3]; at 33.0 µM 96% | [3]; at 100.0 µM 97% | [4]; at 33.0 µM 99% | [4]; at 100.0 µM 98% | [5]; at 33.0 µM 96% | [5]; at 50.0 µM 91.2% | [5]; at 100.0 µM 96%
inactive: [1]; at 1.2 µM 4% | [1]; at 3.7 µM 0% | [1]; at 11.0 µM -10% | [2]; at 1.2 µM 13% | [2]; at 3.7 µM 17% | [2]; at 11.0 µM 9% | [3]; at 1.2 µM 17% | [3]; at 3.7 µM 21% | [3]; at 11.0 µM 21% | [4]; at 1.2 µM 18% | [4]; at 3.7 µM 30% | [4]; at 11.0 µM 22% | [5]; at 1.2 µM -1% | [5]; at 3.7 µM -7% | [5]; [17] 30% | [5]; at 11.0 µM -15% | [5]; [18] 64% | [6]; at 1.2 µM 1% | [6]; at 3.7 µM 15%

Reference: PubChem BioAssay (NCI)
